Bioassay records: PubChem BioAssay, several laboratories
Mcl-1 Bim block: human Bim-Mcl-1 interaction inhibition. Q07820. Bead-based flow cytometry, Bim peptide-Mcl-1 binding. inhibition, % at 10 µM. actives 0.1% (n = 190,000); in the data active means inhibition above about 40%;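 further: 0% = no compound tracer wells and 100% = peptide blocker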
Target sequence (Q07820 whole entry, looked up): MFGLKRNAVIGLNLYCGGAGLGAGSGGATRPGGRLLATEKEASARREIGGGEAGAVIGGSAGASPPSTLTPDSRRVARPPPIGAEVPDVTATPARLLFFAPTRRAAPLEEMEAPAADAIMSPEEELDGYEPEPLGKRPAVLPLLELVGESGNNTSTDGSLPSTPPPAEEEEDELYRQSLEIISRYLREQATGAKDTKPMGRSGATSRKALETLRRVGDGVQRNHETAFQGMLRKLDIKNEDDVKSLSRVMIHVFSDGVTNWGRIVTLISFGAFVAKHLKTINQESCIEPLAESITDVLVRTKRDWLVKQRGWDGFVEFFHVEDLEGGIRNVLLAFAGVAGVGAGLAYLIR
L929 necroptosis: blocks zVAD induced death of L929 cells. L929 zVAD necroptosis rescue, ATP luminescence, 24 h; with zVAD 60 µM. viability rescue, % at 10 µM. actives 0.38% (n = 220,000). AID 1377;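 active means activation, scaled between plate controls, above about 75%, limit read from the data; inactive means activation under that limit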;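 further: 0% = zVAD with DMSO and 100% = DMSO alone without zVAD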
Mcl1-Noxa inh: disrupts binding of human Mcl-1 to Noxa peptide; Q07820; TR-FRET Mcl-1/Noxa peptide binding, 2 h; inhibition, % at 21.7 µM; actives 1.5% (n = 220,000); AID 1022;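 active means compounds that cut the protein-peptide binding signal by more than 50% relative to plate controls in a single-dose test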;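 further: His-tagged Mcl-1 with rhodamine Noxa BH3 peptide and terbium anti-His antibody; 0% = Mcl-1 plus Noxa peptide wells and 100% = peptide-only wells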
MCL1-BIM inh: disrupts human MCL1 binding to BIM-BH3 peptide; Q07820; GST-MCL1 / FITC-Bim-BH3 fluorescence polarization; inhibition, % at 10.9 µM; actives 0.68% (n = 320,000);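 active means inhibition above the mean inhibition of all tested compounds plus 3 SD, set per campaign, cut at about 40% in these data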;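 further: 0% = DMSO wells and 100% = unlabeled Bim-BH3 peptide control; higher means more loss of mP so more displacement of Bim peptide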
TNF necrop inh: TNF-alpha cell death inhibition in Jurkat FADD-/- cells. Jurkat FADD-/- TNF necroptosis rescue, ATP luminescence, 24 h; 0 = TNF only, 100 = no-TNF cells. activation (protection from cell death), % at 10 µM. actives 0.068% (n = 220,000). AID 463075;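 active means activation, meaning protection from cell death, of at least 50% relative to plate controls; inactive means activation below 50%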;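 further: necroptosis triggered by 40 ng/mL TNF-alpha added together with compound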
Mcl1 Bid PPI: disrupts binding of human Mcl-1 to Bid peptide | inhibition, % at 21.7 µM | TR-FRET Mcl-1/Bid-Dy647 peptide binding, 1536-well | Q07820 | actives 0.97% (n = 220,000);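 active means compounds that cut the binding signal by more than half at the single screening dose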;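 further: His-tagged Mcl-1 with europium anti-His antibody binding Bid BH3 peptide; 0% = Mcl-1 plus peptide wells and 100% = peptide-only wells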
BCLXL inh confirm: counter-screen for MCL1 inhibitors: confirmation of human Bcl-xL inhibitors; actives 54% (n = 1,700); inhibition, % at 10.9 µM; AID 2166; shares compounds with MCL1-BIM inh; GST-Bcl-xL / FITC-Bim BH3 peptide FP binding;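 active means inhibition above a cutoff equal to the mean inhibition of all tested compounds plus 3 SD, cut at about 30% in these data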;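 further: 0% = DMSO wells and 100% = unlabeled Bim BH3 control peptide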
Target sequence (Q07817 whole entry, looked up): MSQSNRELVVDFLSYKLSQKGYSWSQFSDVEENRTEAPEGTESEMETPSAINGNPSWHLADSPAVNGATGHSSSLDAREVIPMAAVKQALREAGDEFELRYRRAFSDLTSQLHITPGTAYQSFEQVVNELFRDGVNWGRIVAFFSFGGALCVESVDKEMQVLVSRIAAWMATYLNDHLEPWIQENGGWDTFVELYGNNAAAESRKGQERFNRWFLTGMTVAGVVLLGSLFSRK
MCL1 BIM confirm: confirmation of human MCL1 and BIM-BH3 interaction inhibitors. shares compounds with MCL1-BIM inh. GST-MCL1 / FITC-Bim-BH3 fluorescence polarization. inhibition, % at 10.9 µM. actives 61% (n = 1,700). AID 2168;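 active means inhibition above the average of all tested compounds plus 3 SD, cut at about 40% in these data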;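 further: 0% = DMSO wells and 100% = unlabeled Bim-BH3 control peptide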
Numbers without * were called inactive; x = no result shown; + = active, no number; ! = not confirmed by another sample. This is a sample that favours compounds with a hit; in the whole collection about 2.4% have one here.

SMILES	Mcl-1 Bim block	L929 necroptosis	Mcl1-Noxa inh	MCL1-BIM inh	TNF necrop inh	Mcl1 Bid PPI	BCLXL inh confirm	MCL1 BIM confirm
Fc1ccc(NCc2cccnc2)cc1F	-1	0	15	71*	1	33	70*	91*
COc1ccc(C2(c3ccc(OC)cc3)NC(=O)N(CC(=O)N(C)C)C2=O)cc1	x	x	x	-1	x	x	x	x
CC1=CC2=C(OC1N(C)C)c1cccc3cccc(c13)C2=O (stereo not given)	4	1	13	143*	-1	-5	36*	39
CCOC(=O)CN1C=C(c2ccc3ccccc3n2)C(C[N+](=O)[O-])c2ccccc21 (stereo not given)	-3	1	-1	106*	1	-8	138*	172*
COc1cccc(C2C=C(c3ccc(OC)cc3OC)Nc3nnnn32)c1 (stereo not given)	-1	2	7	51*	-7	-57	14	22
COc1cc(/C=C2\SC(=S)N(CC(=O)Nc3cccnc3)C2=O)cc(OC)c1OC	0	1	4	7	5	-17	x	x
Cc1ncsc1CCOC(=O)c1ccc([N+](=O)[O-])cc1	-3	1	8	7	1	16	x	x
Nc1cccc(N2C(=O)c3cccc4c(N)ccc(c34)C2=O)c1	x	x	x	+	x	x	+	+
Nc1nonc1N/N=C\c1ccccc1	x	0	-12	1	1	-2	x	x
N#C/C(=C\c1ccc(-c2ccc(F)cc2)o1)C(=O)Nc1nc(-c2cccs2)cs1	1	1	57*	41*	1	22	45*	73*
N=C1/C(=C\c2coc3ccccc3c2=O)C(=O)N=C2SC=CN12	x	0	6	60*	-3	-79	61*	70*
O=c1cc(CSc2nnc3ccccn23)c2c(ccc3ccccc32)o1	-3	-1	22	88*	0	-3	-8	16
COc1ccc(CNC(=O)COC(=O)c2cccs2)cc1	x	x	x	-1	x	x	x	x
O=C(N/N=C/c1ccc(O)c(O)c1O)/C(=C/c1ccc([N+](=O)[O-])cc1)NC(=O)c1ccccc1	5	-1	87*	41*	-14	-101	33*	63*
CCN(CC)CCNC(=O)C1CCC(=O)N(c2ccc(OC)cc2)C1c1ccc(F)cc1 (stereo not given)	0	2	7	1	1	-9	x	x
CCc1cccc2c(C(=O)COC(=O)c3ccccc3)c[nH]c12	-6	3	5	-3	3	-7	x	x
O=C(N/N=C/c1ccc(-c2ccc(S(=O)(=O)Nc3ncccn3)cc2)o1)c1cc2ccccc2cc1O	4	0	106*	64*	-5	51*	16	57*
CN(C)C1(CN=Cc2cc(Cl)cc([N+](=O)[O-])c2O)CCCCC1	x	x	x	60*	x	x	-3	2
CC(C)(C)NCC(O)COc1ccccc1C(=O)CCc1ccccc1 (stereo not given)	7	0	-17	-4	2	15	x	x
Cc1ccc(SCCNC(=O)/C=C/c2ccc(Cl)cc2)cc1	-1	1	0	54*	1	-31	24	34
CCOc1ccc(Br)cc1S(=O)(=O)Nc1ccc(NC(=O)c2ccccc2F)cc1	-4	1	-16	8	4	-25	x	x
Cc1nc2ccccc2c(=O)n1/N=C/c1ccccc1O	x	1	8	1	-2	-26	x	x
COc1cccc(C2=CC(c3ccc(N(C)C)cc3)n3ncnc3N2)c1 (stereo not given)	-3	2	2	-11	-1	-8	x	x
CCN(CC)C(=O)C1=C(C)NC(=O)NC1c1ccccc1F (stereo not given)	0	0	8	66*	-2	-18	23	27
Nc1ccccc1C(=O)/C=C/c1ccc2c(c1)OCO2	-2	-1	-5	1	-9	-3	x	x
SMILES	Mcl-1 Bim block	L929 necroptosis	Mcl1-Noxa inh	MCL1-BIM inh	TNF necrop inh	Mcl1 Bid PPI	BCLXL inh confirm	MCL1 BIM confirm
O=C(O)c1ccccc1NS(=O)(=O)c1cccc(-n2sc3ccccc3c2=O)c1	x	x	x	56*	x	x	35*	68*
COc1cccc2c(=O)c(SC(F)(F)C(F)C(F)(F)F)c(C)[nH]c12 (stereo not given)	0	3	14	8	-8	-4	x	x
Nc1cc(Nc2ccc(Br)cc2)nc(N)n1	x	-1	14	50*	0	-12	44*	46*
O=C(NN1CCOCC1)c1cn(-c2ccccc2)nc1-c1cccs1	x	0	-6	10	1	-29	x	x
CN(C(=O)Cn1nc(C(=O)O)c2ccccc2c1=O)C1(C#N)CCCCC1	x	x	x	4	x	x	x	x
CN(CC(=O)Nc1ccccc1C(F)(F)F)C(=O)CCc1nc2ccccc2c(=O)[nH]1	x	x	x	5	x	x	x	x
CC(=O)Nc1ccc(NC(=O)C/C(C)=N/NC(=O)c2cccc3ccccc23)cc1	x	x	x	5	x	x	x	x
CCN(CC)C(=O)C1c2ccccc2Oc2ccccc21	x	x	x	+	x	x	91*	126*
O=C(CSc1nc(-c2ccccc2)cc(=O)[nH]1)N1CCOCC1	-5	0	23	48*	-2	-1	10	3
CCN1CCN(C(C)CCc2ccccc2)CC1 (stereo not given)	x	x	x	1	x	x	x	x
Cc1cc(-c2nc3c4c5c(sc4[nH]c(=O)n3n2)CCC5)c(C)o1	1	0	101*	76*	-2	73*	28	70*
CC(=O)c1c[nH]c(C(=O)Nc2ccc(N3CCCCCC3)cc2)c1	x	x	x	9	x	x	x	x
CCCOc1ccc(-c2nc(N3CCN(CC)CC3)c3ccccc3n2)cc1	x	x	x	-5	x	x	x	x
COC(=O)c1ccccc1NC(=O)c1ccc(-c2ccc(Br)cc2)o1	-1	1	19	6	-1	-5	x	x
O=C(CCC(=O)N1CCN(S(=O)(=O)c2ccc3ccccc3c2)CC1)NCC(F)(F)F	x	x	x	8	x	x	x	x
O=C(/C=C/c1cccc([N+](=O)[O-])c1)c1cccs1	-2	0	13	7	-24	10	x	x
CCCOc1ccc(C=Nc2ccc(OC)c(S(=O)(=O)N3CCOCC3)c2)c(O)c1	x	x	x	3	x	x	x	x
O=C1C=C(NNC(=O)c2cccnc2)CC(c2ccco2)C1 (stereo not given)	-2	0	12	54*	0	-17	13	14
N#C/C(=C\c1cccs1)C(=O)Nc1ccccn1	x	2	18	57*	0	-10	49*	71*
Cc1ccc(C)c(NC(=O)CN(C)C(=O)c2cccc(-n3cccc3)c2)c1	x	x	x	46*	x	x	10	64*
Cc1nc(NC(=O)c2ccccc2)sc1-c1csc(Nc2ccc(Cl)cc2)n1	-2	1	-16	-1	-4	-11	x	x
O=C(CCO)c1ccc(O)cc1	-5	1	78*	75*	0	-23	37*	80*
c1ccc(C2Nc3cccc4cccc(c34)N2)cc1	x	x	x	52*	x	x	40*	55*
Cc1ccc(-c2ccccc2NC(=O)CS(=O)CC(=O)Nc2ccc(C)c(Cl)c2)o1 (stereo not given)	x	x	x	141*	x	x	11	15
Cc1ccc(/C=C2\SC(=S)N(C3CCS(=O)(=O)C3)C2=O)o1 (stereo not given)	7	4	-6	14	4	-59	x	x
